RORg inh: ROR gamma (mouse) transcription inhibition; Drosophila S2 Gal4-RORgamma UAS-luciferase reporter, 20 h; Potency, µM (top dose mostly 53.6 µM), without a hit: at the top dose activity change, negative = inhibition, actives largely listed as inhibitors; hit rate 5.4% among 310,000; AID 2551; note: nearly all actives have a fitted effect of over 60% in size
Target sequence (P51450 whole entry, looked up, the tested form may be a part): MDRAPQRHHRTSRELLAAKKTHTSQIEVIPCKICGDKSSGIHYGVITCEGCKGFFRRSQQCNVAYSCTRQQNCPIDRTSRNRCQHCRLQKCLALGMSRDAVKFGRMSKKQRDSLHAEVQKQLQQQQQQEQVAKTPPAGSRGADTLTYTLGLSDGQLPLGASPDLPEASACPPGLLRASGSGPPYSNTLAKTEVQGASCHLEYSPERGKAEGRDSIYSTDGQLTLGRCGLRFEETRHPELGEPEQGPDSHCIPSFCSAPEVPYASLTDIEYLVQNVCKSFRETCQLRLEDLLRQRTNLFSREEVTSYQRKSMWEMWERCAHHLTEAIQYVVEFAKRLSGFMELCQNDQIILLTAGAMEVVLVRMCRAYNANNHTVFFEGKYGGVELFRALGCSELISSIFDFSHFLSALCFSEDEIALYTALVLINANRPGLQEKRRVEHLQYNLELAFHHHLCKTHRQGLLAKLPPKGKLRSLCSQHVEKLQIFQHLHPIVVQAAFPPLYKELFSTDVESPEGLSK
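Using a luciferase readout, inhibitors were identified by reduced reporter activity in Drosophila cells coexpressing a copper-inducible Gal4–ROR gamma fusion and UAS-driven Photinus luciferase, incubated 20 hr after 700 uM copper sulfate.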
Gal4-VP16 FLuc: inhibits Gal4-VP16 luciferase reporter, ROR gamma counter-screen. Potency, µM (titrated, usually from 53.6 µM), without a hit: at the highest dose activity, negative = inhibition, hits mostly inhibitors. Drosophila S2 Gal4-VP16 UAS-luciferase, luminescence, 20 h. AID 2546. hit rate 3.5% among 310,000;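 note: Gal4-VP16 expression switched on by copper sulfate through the metallothionein promoter; nearly all actives have a fitted effect of over 50% in size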
KinaseGlo FLuc: blocks Kinase-Glo luciferase, a counter-screen artifact | Kinase-Glo luciferase, ATP luminescence, 8 min | Potency, µM (doses to about 38.3 µM), inactives show at the top dose activity change, negative = inhibition, usual class: inhibitors | hit rate 0.28% among 200,000; note: nearly all actives have a fitted effect of over 60% in size
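Inhibition of Kinase-Glo luciferase light generation was assessed at 10 uM ATP in pH 7.2 imidazole buffer, with luminescence measured after eight minutes at ambient temperature.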
An asterisk follows results filed as active; ? = inconclusive; nt = no result given; [ ] = remark or other dose. In the library only some 6.4% were active in any assay of this set; here they are far more common. Calls come from the whole dose curve; as a rule, active = well fitted curve in the direction sought with a large enough effect; inconclusive = small, poorly fitted or top-dose-only effect, or another doubt; inactive = no such curve, though single readings can be large; an effect the other way counts as inactive or inconclusive. % is set by controls: 0 for no effect and ±100 for the full control effect; potency is the fitted concentration of half-maximal effect.

SMILES	RORg inh	Gal4-VP16 FLuc	KinaseGlo FLuc
Cc1ccc(-c2n[nH]c(=S)n2/N=C/c2sccc2C)cc1	?	-2.4%	nt
N#Cc1ccc(-c2nc3ccc(Br)cc3c(=O)n2O)cc1	-39.5%	-2.2%	nt
Cc1noc(C)c1CSc1nc2sc(C)c(C)c2c(=O)n1-c1ccccc1	10.3%	-2.1%	3.1%
CCOc1ccc2nc(N3CCCCCC3)sc2c1	?	-24.4%	-4.0%
COc1ccc(CNC(=O)C(OC(=O)c2ccco2)c2ccc(F)cc2)cc1 (centres undefined)	6.4%	1.4%	nt
Cc1nn(C)cc1C(=O)Nc1ccc2c(c1)OCCO2	?	-17.5%	nt
CCOc1ccc(/C=N/NC(=O)c2[nH]ncc2Br)c(O)c1	3.55µM*	11.2µM*	11.2µM*
CSC(=Nc1ccc(Cl)cc1)N[n+]1ccccc1	15.0%	0.6%	-2.1%
CCOc1ccc(/C=N/n2c(-c3ccccc3)n[nH]c2=S)cc1	1.58µM*	?	nt
Cc1nn(-c2ccccc2)c(N2CCCC2)c1/C=N/NC(=S)Nc1ccccc1C(F)(F)F	1.41µM*	1µM*	-1.4%
CCOC(=O)CSc1nnc(-c2cccc(Cl)c2)n1CC	-9.3%	-1.0%	10.0%
O=C(COc1ccc(Cl)cc1Cl)Nc1ccccn1	-3.2%	2.82µM*	1.58µM*
Cc1ccccc1NC(=S)N(CCN1CCCCCC1)Cc1cccs1	10µM*	?	3.3%
CC(C)CC(=O)N1CCN(c2ccc([N+](=O)[O-])cc2Cl)CC1	?	-5.3%	0.1%
Nc1ccc(-n2nncc2-c2ccccc2)cc1	23.4%	22.5%	-2.0%
CCN1C(=O)N[C@@H](c2cccs2)C(C(=O)OC)=C1C	nt	nt	-0.3%[7.66 µM]
COc1ccc(Cl)cc1C(=O)Nc1nc2ccc(S(C)(=O)=O)cc2s1	7.5%	-11.3%	nt
CC1CCN(c2ccc(NC(=S)NC(=O)c3ccc(-c4cccc([N+](=O)[O-])c4)o3)cc2)CC1	1.58µM*	7.08µM*	-1.7%
Cc1cccc(NC(=S)NCCN2CCOCC2)c1	?	?	-0.8%
COCCn1c(=O)c(-c2ccc(OC)cc2)nc2cnc(Nc3cccc(OC)c3)nc21	-11.9%	-19.7%	-5.0%
CC(=O)C(C(C)=O)c1c(Cl)c(O)c(O)c2c(C(=O)c3ccccc3)coc12	15.8µM*	?	-5.3%
O=C(NNc1ccccc1[N+](=O)[O-])Nc1ccccc1	4.7%	1.9%	-4.8%
COc1ccc(N/C=C\C(=O)c2ccc3ccccc3c2)cc1	-28.9%	11.4%	nt
Cc1cc(/C=C\c2ccccc2)nc2ccccc12	11.2µM*	-6.5%	0.3%
CCOc1ccc2c(c1)c1nnc(SCC(=O)NC3CC3)nc1n2C	23.4%	-16.8%	nt
SMILES	RORg inh	Gal4-VP16 FLuc	KinaseGlo FLuc
CS(=O)(=O)N(CC(=O)N/N=C/c1cc([N+](=O)[O-])ccc1Cl)c1ccccc1	10.8%	2.2%	-3.3%
CN(C)C(=O)c1ccc(-c2nccc(NCc3cccnc3)n2)cc1	0.9%	-2.7%	-1.7%
CCN(CC)S(=O)(=O)c1cccc(C(=O)N/N=C/c2ccc(O)c(O)c2O)c1	-31.8%	-7.4%	-1.2%
CCOC(=O)C1=C(C(F)(F)F)Nc2ncnn2C1c1cc(OC)ccc1OC (centres undefined)	-11.9%	5.8%	-5.5%
c1cncc(CNc2cc(-c3ccc4c(c3)OCO4)ncn2)c1	0.1%	4.0%	-20.1%
FC(F)(F)c1ccccc1NC(=S)N1CCc2ccccc2C1	15.8µM*	?	2.1%
CCOC(=O)C1(CCc2ccccc2)CCN(Cc2ccc(C(=O)OC)cc2)CC1	75.2%	-19.2%	nt
O=C(NC(=S)Nc1c(F)cc(F)cc1Br)c1ccc2c(c1)OCCO2	7.94µM*	?	1.9%
Cc1nc2ccc(S(=O)(=O)N3CCCCC3)cc2s1	-1.1%	-16.1%	nt
Cc1ccsc1C1C(C#N)=C(N)N(N(C)C)C2=C1C(=O)CC(C)(C)C2 (centres undefined)	-3.4%	6.2%	3.0%
CC(=O)Nc1ccccc1OCC(=O)c1cc(C)n(Cc2cccs2)c1C	-38.0%	1.26µM*	0.1%
c1ccc2c(CN3CCSCC3)cccc2c1	-2.3%	-16.7%	nt
Cc1c(Cl)cccc1-n1c(SCC(=O)N2CCC(C(=O)O)CC2)nc2ccccc2c1=O	2.7%	20.9%	nt
CCCc1ccc(O)c(N=Cc2cc(Br)cc(OCC)c2O)c1	7.08µM*	12.6µM*	-3.1%
Clc1ccccc1-c1cc(NCc2ccccc2)ncn1	-0.7%	25.8%	nt
O=C(NCCO)c1ccc2c3n(nc2c1)-c1ccccc1CO3	4.47µM*	?	nt
C/C(=N\Nc1ncc(Cl)cc1Cl)c1ccc(N2CCOCC2)cc1	5.01µM*	?	-3.5%
Cc1ccc(CCN2CC(C(=O)NC(C)C)CC2=O)cc1 (centres undefined)	1.6%	-4.8%	nt
Cc1ccc(C(=O)Nc2ccsc2C(=O)O)cc1	11.2µM*	?	nt
O=C(Nc1cccc(O)c1)c1noc2c1CCCCC2	11.2µM*	3.55µM*	?
NCOC(=O)Cc1ccc(Br)cc1	nt	nt	-2.4%[7.66 µM]
CN1C(=O)CC(c2ccco2)Sc2ccccc21 (centres undefined)	-32.2%	16.8%	-4.8%
CNC(=O)c1ccccc1-c1cn(C)c2ccccc2c1=O	16.7%	8.7%	-0.6%
Cc1ccc(/C=N/n2c(-c3cccnc3)n[nH]c2=S)s1	7.08µM*	?	-0.4%
Cc1cccc(C(=O)N[C@H](C(=O)Nc2nc3ccc(S(C)(=O)=O)cc3s2)C(C)C)c1	32.6%	-10.8%[10 µM]	6.3%
Cc1cccc(C)c1-n1c(C)cc(/C=N/NC(N)=S)c1C	0.891µM*	0.794µM*	-1.6%
CCc1nnc(NC(=O)CCC(=O)N2CCN(Cc3ccc(F)cc3)CC2)s1	21.4%	-12.2%	nt
CCCNc1nc(Cl)nc(NC(C)(C)C)n1	-10.2%	-1.4%	1.0%
COc1cccc(C(=S)N2CCCC2)c1OC	?	0.0794µM*	nt
CC(C)(C)N1C(=O)[C@H]2[C@@H]3[C@H](O)C=CC(=O)[C@H]3CC[C@H]2C1=O	2.9%[10 µM]	5.2%[10 µM]	nt
